Bioassay records deposited in PubChem by several laboratories.
An excerpt weighted towards active compounds, which were near 1.9% of everything screened.
BaF3 parental – parental Ba/F3 viability inhibition as JAK2V617F counter-screen; inhibition, % at 5.6 µM; AID 1486; CellTiter-Glo ATP luminescence; 1.1% of 220,000 active;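 active means inhibition above a per-campaign cutoff, the mean inhibition of all tested compounds plus 3 SD, cut at about 27% in these data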
IEC-6 tox – IEC-6 cytotoxicity, counter-screen for KLF5 inhibitors | luminescence viability | inhibition, % at 5 µM | 0.78% of 290,000 active | AID 1825; in the data active means inhibition above about 22%
KLF5 inhibitor – kruppel-like factor 5 inhibition; DLD-1 KLF5 promoter-luciferase reporter, luminescence; inhibition, % at 5 µM; 0.23% of 290,000 active;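 active means inhibition above a per-plate limit of that plate's mean compound inhibition plus 3 SD, cut at about 60% in these data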;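 further: higher means less KLF5 promoter-driven luciferase light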
Ba/F3 V617F tox – lowers viability of Ba/F3 cells expressing EpoR and JAK2V617F. 1.1% of 220,000 active. inhibition, % at 5.6 µM. ATP luminescence;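 active means inhibition above the campaign mean plus 3 SD over all tested compounds, cut at about 24% in these data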;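 further: cytokine-independent growth of Ba/F3 cells driven by EpoR plus mutant JAK2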
APP transl inh – APP translation inhibition; SH-SY5Y APP 5'UTR-luciferase reporter, luminescence; AID 1285; 0.82% of 190,000 active; inhibition, % at 2 µM;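 active means inhibition above a set limit, derived from the sample mean plus 3 SD, cut at about 45% in these data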
A number is an active result; – = inactive; · = no result given.

SMILES	BaF3 parental	IEC-6 tox	KLF5 inhibitor	Ba/F3 V617F tox	APP transl inh
c1ccc(-c2cn(-c3ccccc3)c3[n+]2CCCS3)cc1	63.0	–	–	68.0	·
Clc1ccc(C2Nc3cccc4cccc(c34)N2)cc1Cl	·	–	–	·	·
Cc1cccc(C)c1NC(=O)C1(N(Cc2ccco2)C(=O)Cn2nnnc2N)CCCCC1	–	–	–	–	–
COc1ccc(-c2cc(=O)c3c(OC)c(OC)c(OC)c(OC)c3o2)cc1OC	–	–	–	–	–
CCCCCCCCCCCCS[C@H]1CS(=O)(=O)C[C@@H]1O	–	–	–	–	·
CCOc1ccc2c(c1)[N+](C)(C)C(C)(C)C=C2C	60.5	–	–	54.1	–
CCOC(=O)c1c(C)[nH]c(C2=NNC(=Nc3ccc(OCC)cc3)SC2)c1C	–	–	–	–	–
CCSc1nc2sc3c(c2c(=O)n1-c1ccc(OC)cc1)CCN(C)C3	38.2	–	–	–	·
Cc1ccc(C(=O)C[n+]2cccc3cc(C)ccc32)cc1	70	–	–	–	–
CCOC(=O)Cn1c(=O)cnc2ccccc21	–	–	–	–	–
CCCCOc1ccc(C(=O)NNC(=S)NC(=O)CC)cc1	–	–	–	–	56
Cc1sc2nc(SCC(=O)c3cc(C)n(CC4CCCO4)c3C)n(C(C)C)c(=O)c2c1C (centres undefined)	–	–	–	–	–
CCOC(=O)C[N+](C)(C)CCOC1CC2CCC1(C)C2(C)C (centres undefined)	30.2	–	–	–	–
CCCC(=O)NC(c1ccc(OC)c(OC)c1)c1cc(Cl)c2cccnc2c1O (centres undefined)	–	–	–	–	53.2
CCSc1nnc(-c2ccc(S(=O)(=O)N3CCCC3)cc2)n1C	–	–	–	–	72.6
Cc1cnc(NC(=O)Nc2ccc(Cl)cc2)s1	72.2	28.6	–	91.8	–
COc1ccc(CC(=O)Nc2cc(Cl)ccc2O)cc1	42	–	–	70	–
Cc1cc(=O)oc2cc(OC(C)C(=O)N3CCCc4ccccc43)ccc12 (centres undefined)	–	–	–	–	–
Cc1ccc(CN2CCC(c3cc(-c4ccc(Cl)cc4)n[nH]3)CC2)cc1	·	–	–	·	·
CCn1c(SCc2ccccc2Cl)nc2nc3c(cc2c1=O)CCCC3	–	–	–	–	70
Oc1[nH]c(N=C2N=c3ccccc3=N2)c2ccccc12	–	77.0	–	–	·
O=C(NC(c1ccc(Cl)cc1)c1cc(Cl)c2cccnc2c1O)c1cccnc1 (centres undefined)	–	–	–	–	78.8
CCCN(Cc1cc2cc(OC)ccc2[nH]c1=O)C(=O)c1ccncc1	–	–	–	–	–
CCc1ccc(C(=O)/C=C/c2ccc([N+](=O)[O-])o2)cc1	–	–	–	–	54
O=C(/C=C/c1ccco1)N1CCN(S(=O)(=O)/C=C/c2ccccc2)CC1	–	–	–	–	–
SMILES	BaF3 parental	IEC-6 tox	KLF5 inhibitor	Ba/F3 V617F tox	APP transl inh
Fc1cc(Br)ccc1NC(=S)NCCc1ccccc1	–	–	–	–	–
O=c1[nH][nH]cc1C=Nc1ccc(Cl)cc1Cl	–	–	–	–	63.9
OCCNc1c2ccccc2nc2c(F)c(F)c(F)c(F)c12	–	–	–	–	87
CC1(C)OC(C)(C)/C(=C\c2ccccc2[N+](=O)[O-])C1=O	·	–	–	·	·
Cc1nnc(-c2ccccc2)c(=O)n1/N=C/c1c(O)ccc2ccccc12	–	–	–	–	61
CCOc1ccc2nc(NC3=NCN(CC4CCCO4)CN3)nc(C)c2c1 (centres undefined)	–	–	–	–	–
COC(=O)c1ccc(C2C(C#N)=C(N)Oc3cc(N)ccc32)cc1 (centres undefined)	·	–	–	·	·
Cc1ccc(SC(C)c2nc(-c3ccncc3)no2)cc1 (centres undefined)	–	–	–	–	–
CN1/C(=C\C(=O)COC(=O)c2ccc(O)cc2)C(C)(C)c2ccccc21	–	–	–	–	·
CCc1ccc(S(=O)(=O)/N=C2/C=C(Sc3ncn[nH]3)C(=O)c3ccccc32)cc1	33.6	–	–	70.6	75.4
O=C(O)c1ccc(Nc2ncnc3scc(-c4ccccc4)c23)cc1	–	–	–	–	–
CCc1ccc(Nc2cnn(C34CC5CC(CC(CC(=O)O)(C5)C3)C4)c(=O)c2Cl)cc1	–	–	–	–	57
COc1ccc(NC(=O)c2ccc(S(=O)(=O)N3CCCCCC3)cc2)c(OC)c1	–	–	–	–	·
Cc1cc(OCC(=O)N2CCN(c3cccc(Cl)c3)CC2)c2c(C)c(C)c(=O)oc2c1	·	–	–	·	·
COc1cc2c(cc1OC)C(c1ccc3c(c1)OCO3)C1=C(CC(C)(C)CC1=O)N2 (centres undefined)	–	–	–	–	–
N#Cc1ccc(-c2cn(-c3ccccc3)c3[n+]2CCCS3)cc1	–	–	–	–	–
Cc1cc(NC(=S)NC(=O)c2ccccc2)ccc1-c1cc2ccccc2oc1=O	–	–	–	–	69
CN1/C(=C\C(=O)COC(=O)CNC(=O)c2ccc3ccccc3c2)C(C)(C)c2ccccc21	33.9	–	–	–	–
COc1ccc(C/C(C)=N/NC(=O)c2ccc(Cl)cc2)cc1	–	–	–	–	–
CC/C(=N\NC(=O)c1nnn(-c2nonc2N)c1CN(C)c1ccccc1)c1ccccc1	·	–	–	·	·
CCCCC(=O)NC(c1cccs1)c1cc(Cl)c2cccnc2c1O (centres undefined)	–	–	–	–	72.5
O=C(O)CSCNC(=O)C12CC3CC(CC(C3)C1)C2	–	–	–	–	–
O=S(=O)(c1cccc(C(F)(F)F)c1)N1CCCC1c1cccnc1 (centres undefined)	32	–	–	–	·
O=C(COc1ccccc1)NCc1ccccc1	–	–	–	–	–
Nc1c(C(=O)c2ccccc2)sc2snc(SCC(=O)c3ccccc3)c12	95	–	–	–	–
SMILES	BaF3 parental	IEC-6 tox	KLF5 inhibitor	Ba/F3 V617F tox	APP transl inh
COC(=O)c1cn(C(=O)c2ccc(C)cc2C)c2ccccc12	–	–	–	–	54
O=C1CC(N2CCSCC2)C(=O)N1c1cccc(Br)c1 (centres undefined)	–	–	–	–	–
COc1cccc(CN(C)C(=O)c2cc(COc3ccc4ncccc4c3)on2)c1	71	–	–	54	–
Cc1ccc(Sc2ccc(NC(=O)CCl)cc2)cc1C	–	–	–	–	–
CCCCCc1ccc(-c2ccc(/C=C/C(=O)O)cc2)nc1	–	–	–	–	–
C#CC[N+]1(CC#Cc2cccc(C)c2)CCCCC1	67	–	–	76	–
COc1ccccc1-n1c(-c2ccccc2)c[n+]2c1CCc1ccccc1-2	79	24	–	101	–
CCCCC(CCC(=O)Nc1ccn(-c2ccccc2)n1)C(=O)O (centres undefined)	63.1	–	–	–	·
COC(=O)C(Cc1ccc(OC(=O)c2ccc(Cl)cc2)cc1)N1Cc2ccccc2C1=O (centres undefined)	96	–	–	–	–
O=C(C1CCCO1)N1CCN(C(=S)Nc2ccc(F)c(Cl)c2)CC1 (centres undefined)	27.3	–	–	27.6	–
Cc1ccc(NC2=C(Cl)C(=O)OC2OC(=O)c2ccco2)cc1C (centres undefined)	–	–	–	–	–
